Screening data from PubChem.
TDP-43 yeast inh: qHTS of TDP-43 Inhibitors | TDP-43 expressing yeast growth rescue, BacTiter-Glo, 24 h | Potency, µM (highest dose often 46.1 µM), without a hit: top-dose growth rescue (activation), most hits filed as activators | 1.8% of 410,000 active; note: % of control where 0% means no effect; nearly all actives have a fitted effect of over 50% in size
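Yeast cells expressing TDP-43 under galactose induction are exposed to compounds for 24 hr at 30 deg C. BacTiter-Glo luminescence measures growth, so protective compounds score as activators.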
FUS yeast rescue: qHTS for Suppressors of FUS Proteinopathy: Primary screen using FUS-linked yeast assay. S. cerevisiae FUS-expressing, growth rescue, OD600, 24 h. Potency, µM (highest dose often 76.6 µM), hits mostly activators. 0.24% of 390,000 active;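 note: plate controls were DMSO vehicle for no effect and reference control for full effect; nearly all actives have a fitted effect of over 55% in size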
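Galactose (2%) drives FUS expression in yeast precultured in raffinose; seeding density OD 0.005. Test compounds incubated 24hr at 30C and 99% humidity before absorbance at 600 nm was measured.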
MmCpn inh: Inhibitors of TCP-1 ring complex (TRiC) of Methanococcus maripaludis (MmCpn): qHTS. Chaperonin Mm-Cpn (Methanococcus maripaludis). purified Mm-Cpn ATPase, ADP Transcreener TR-FRET. Potency, µM (titrated, usually from 76.9 µM), inactives show top-dose activity, negative = inhibition, usual class: inhibitors. 0.031% of 330,000 active; note: % is set by controls: 0 for no effect and ±100 for the full control effect; nearly all actives have a fitted effect of over 80% in size
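25 nM Mm-CPN + cpd, 10 min 37°C; + 10 uM ATP, 30 min 37°C; buffer 30 mM Tris pH 7.4, 100 mM KCl, 5 mM MgCl2, 1 mM DTT; Transcreener ADP HTRF detection 30 min RT.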
aSyn yeast inh: qHTS of alpha-syn Inhibitors; Yeast expressing alpha-synuclein, growth rescue, BacTiter-Glo, 24 h; Potency, µM (series often up to 46.1 µM), for inactives: at the highest dose growth rescue (activation), actives largely listed as activators; 0.14% of 370,000 active; note: % of control where 0% means no effect; nearly all actives have a fitted effect of over 65% in size
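Readout is rescue of growth in alpha-synuclein-expressing yeast, so inhibitors of toxicity appear as activators. Growth after 24 hr at 30 deg C in galactose medium is quantified by luminescence.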
ClpP mod: qHTS Assay for Activators of ClpP. purified B. subtilis ClpP, FRET peptide cleavage, 20 min. AID 651965, 2013. ATP-dependent Clp protease proteolytic subunit (Bacillus subtilis (strain 168)), P80244. 1.9% of 340,000 active. Potency, µM (highest dose often 57.5 µM), without a hit: top-dose activity change, negative = active; active = well fitted falling curve with a large enough effect; inconclusive = small, poorly fitted or top-dose-only effect; inactive = no such curve, though single readings can be large or run the other way; note: the source files actives as falling curves though it sought activators and does not explain the sign; nearly all actives have a fitted effect of over 65% in size
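ClpP 10 microg/mL final, pH 8 Tris/KCl buffer with BSA, glycerol, Tween-20; compound pinned in; FRET-FV substrate; RT 20 min; Ex320/Em430; ΔFRET vs ADEP 5.8 microM, DMSO, no enzyme.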
Abeta yeast res: qHTS for compounds that reverse cellular toxicity of Amyloid beta (A-beta) peptide in yeast: Primary Screen. yeast expressing A-beta42, growth rescue, OD600, 48 h; response scale: 0% DMSO, 100% iron-clioquinol control. 0.063% of 410,000 active. Potency, µM (titrated, usually from 46.1 µM), usual class: activators; note: nearly all actives have a fitted effect of over 55% in size
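Yeast growth medium received pinned compounds, then yeast cells expressing toxic A-beta were added; plates incubated at 30 C for 48 hr. Growth read as absorbance at 600 nm, normalized to DMSO and equimolar FeCl3 plus clioquinol controls.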
ClpP validation: qHTS Assay for Activators of ClpP: Hit Validation of Inhibitors | shares compounds with ClpP mod | Potency, µM (titrated, usually from 57.5 µM), for the others: at the top dose activity change, negative = inhibition, usual class: inhibitors | purified B. subtilis ClpP, FRET-FV substrate cleavage, 20 min | 40% of 470 active | AID 743245, 2014; note: % is set by controls: 0 for no effect and ±100 for the full control effect; nearly all actives have a fitted effect of over 70% in size
An asterisk follows results filed as active; i = inactive; ? = inconclusive; nt = no result given; ! = not active in a repeat; [ ] = remark or other dose. This is a sample that favours compounds with a hit; in the whole collection about 3.6% have one here. Unless noted, calls come from the whole dose curve; as a rule, active = well fitted curve in the direction sought with a large enough effect; inconclusive = small, poorly fitted or top-dose-only effect, or another doubt; inactive = no such curve, though single readings can be large; an effect the other way counts as inactive or inconclusive. Potency is the fitted concentration of half-maximal effect.

SMILES | TDP-43 yeast inh | FUS yeast rescue | MmCpn inh | aSyn yeast inh | ClpP mod | Abeta yeast res | ClpP validation
O=C(CCc1ccc(S(=O)(=O)N2CCOCC2)cc1)N1CCc2ccccc2C1 | 11% | i | -20% | -1% | 424% | i | 0%
Cc1cc2ccccc2n1CCNC(=O)Cc1ccccc1 | 0% | ? | -7% | 10% | -5% | i | nt
COc1ccc(N=Nc2[nH]c3ccc(C)cc3c2O)cc1 | 23% | nt | 0% | -4% | 1% | i | nt
CCOc1ccc2nc(N3CCCC(C(=O)NCCc4ccc(C)cc4)C3)sc2c1 (stereo not drawn) | 0% | i | nt | nt | 1% | i | nt
CCN(CC)S(=O)(=O)c1cccc2c(N(C)C)cccc12 | -5% | i | 0% | 2% | 3.5µM* | i | -4%
CC(C)CNC(=O)NC1C(NC(=O)NCC(C)C)N(C)C(=O)N1C (stereo not drawn) | 7% | i | 1% | 0% | 44% | i[9.22 µM] | 0%
Cc1cc2c(c(C)nn2-c2ccccc2)c(=O)o1 | 17% | i | 0% | 12% | -1% | i | nt
Cc1ccc(Cc2c(-c3ccc(C)cc3)nc3c(C)cc(Br)cn23)cc1 | 6% | i | nt | 13% | -5% | i | nt
Cc1ccccc1C(=O)Nc1ccc(OCc2cc(=O)n3ccccc3n2)cc1 | 11% | i | nt | nt | 0% | i | nt
c1ccc2nc(-c3ccc(N4CCOCC4)cc3)ccc2c1 | 27% | i | -1% | -10% | 106% | i | 7%
CCOC(=O)c1ccc(N2C(=O)c3n[nH]c(-c4cccs4)c3C2c2cccc(OC)c2)cc1 (stereo not drawn) | 4% | ? | nt | nt | -9% | i | nt
O=C(C[n+]1ccc2ccccc2c1)c1ccc(O)c(O)c1 | nt | nt | nt | -8% | 0% | nt | nt
CCOc1ccc(C2C=C(c3ccc(C)cc3)Nc3nnnn32)cc1 (stereo not drawn) | 22µM* | ? | -1% | -32% | 10µM* | i | -11%
O=c1[nH]c2cc(Cl)ccc2c(O)c1-c1ccc(Oc2ccccc2)cc1 | nt | nt | nt | 6% | nt | nt | -15%
CCCn1nc(NC(=O)C2CCCO2)c2cc3ccc(C)cc3nc21 (stereo not drawn) | 2% | i | -2% | -3% | nt | i | nt
CCOC(=O)C1CCCCN1C(=O)c1oc2c(Cl)cc(C)cc2c1C (stereo not drawn) | -2% | i | -1% | 7% | 53% | i | -1%
COC(=O)[C@]12CCCCC=C1N(Cc1ccc(OC)cc1)C(=O)[C@@H]2CC(=O)NCc1ccc(C)o1 | nt | i | nt | nt | nt | nt | nt
CC1CC(C)CN(C(=O)COC(=O)CN2C(=O)c3ccccc3C2=O)C1 (stereo not drawn) | -11% | i | -1% | 7% | nt | i | nt
Cc1ccccc1NC(=O)c1ccc(F)c(S(=O)(=O)N2CCN(c3ccccn3)CC2)c1 | 0% | i | 3% | -13% | -3% | i | nt
CCOc1ccccc1CNC(=O)c1cnc2sc(N3CCCC3)nn2c1=O | 0% | i | nt | nt | 7.9µM* | i | 0%
COc1ccc2cc(C(=O)NCc3ccco3)c(=O)oc2c1 | -15% | i | -4% | 3% | 10µM* | i | 22µM*
CCc1cn([C@H]2C[C@H](O)[C@@H](CO)O2)c(=O)[nH]c1=O | 21% | i | 2%[15.4 µM] | -5% | 1% | i | nt
COc1ccc(-c2nc(SCC(=O)Nc3c(C)cc(C)cc3C)n[nH]2)cc1 | 10% | i | nt | nt | 0% | i | nt
O=C(Nc1cccc(Br)c1)c1cc(S(=O)(=O)N2CCCCC2)c[nH]1 | 11% | i | nt | nt | 51% | i | -19%
c1ccc(C2Nc3ccccc3-c3nc4ccccc4n32)nc1 (stereo not drawn) | ? | i | -5% | ? | 7.1µM* | i | 19µM*
SMILES | TDP-43 yeast inh | FUS yeast rescue | MmCpn inh | aSyn yeast inh | ClpP mod | Abeta yeast res | ClpP validation
COc1ccccc1NC(=O)c1sc2nc(N3CCOCC3)c3c(c2c1N)CCCC3 | 2% | i | 0% | 5% | 8.9µM* | i | ?
Cc1ccc(NS(=O)(=O)c2cccc(C(=O)N3CCCCC3)c2)cc1 | 24% | nt | 1% | 17% | 77% | i | 0%
O=C(Nc1ccc2nc(SCC(=O)N3CCc4ccccc43)sc2c1)c1ccc(F)cc1 | -8% | i | nt | nt | 416% | i | 24µM*
O=C(CN1C(=O)CSc2ccc(S(=O)(=O)N3CCCCC3)cc21)NCc1ccc(F)cc1Cl | 8% | ? | nt | -1% | -1% | i | nt
CC(=O)Nc1ccc(S(=O)(=O)NCCc2cn3ccsc3n2)cc1 | 11% | i | nt | nt | -7% | i | nt
Cc1nc2n(c(=O)c1CCN1CCC(c3noc4cc(F)ccc34)CC1)CCCC2O (stereo not drawn) | nt | nt | nt | 3% | nt | nt | nt
Cc1ccc(CNC(=O)c2cc(-c3ccccc3C)nn2CC2CC(c3cccnc3)=NO2)cc1 (stereo not drawn) | ? | i | -7% | 0% | 1% | i | nt
Cc1ccc2oc(-c3ccc(NC(=O)c4ccc5c(c4)OCO5)cc3)nc2c1 | 0% | i | 0% | -1% | 3.2µM* | i | 12µM*
Cc1cc(N2CCN(C)CC2)n2cc(-c3ccc(F)cc3)nc2n1 | -19% | i | -2% | -2% | 7.1µM* | i | 27µM*
Cc1cc(-c2ccccc2)c2nncn2n1 | 2% | i | 1% | 4% | 7.9µM* | i | 22µM*
CC(C)(C)C1CCc2c(sc(NC(=O)c3ccco3)c2C(N)=O)C1 (stereo not drawn) | 13% | i | 0% | 0% | 107% | i | 31µM*
O=S(=O)(Nc1cccc(-c2cn3cccnc3n2)c1)c1ccc(F)cc1 | -1% | nt | 0% | -1% | 4µM* | i | 24µM*
COc1ccc(-n2nc(C(=O)N3CCCCC3)c3c4ccccc4n(C)c3c2=O)cc1Cl | -6% | i | nt | nt | 45% | i | nt
NC(=O)c1ccc2c(c1)OCCO2 | 3% | i | -11% | 0% | 31% | i | -2%
Cn1c(=O)n(C)c2cc(NS(=O)(=O)c3ccc(C(C)(C)C)cc3)c(NCc3ccccc3)cc21 | -12% | ? | nt | nt | 3.5µM* | i | 22µM*
